Source: PubChem BioAssay (NCATS)
Results filed as inconclusive are left out. Where a call stands in place of a potency, no number is given. Calls of active or inactive are those of the source. Unless noted, calls follow the shape of the dose curve; as a rule, active = well fitted curve in the direction sought with a large enough effect; inconclusive = small, poorly fitted or top-dose-only effect, or another doubt; inactive = no such curve, though single readings can be large; an effect the other way counts as inactive or inconclusive. *1 amine or outer side, *2 acyl side, *3 side chain or, on linkers, in order; H or OH if unused. Where a SMILES comes first, the peptide text is derived from it. Bridges are numbered along the chain shown (N, C = ends). Roman numbers before positions name the chains, in order. [ ]: non-standard residue; d: D form. ξ: configuration not given here. Actinocin(9to1) = Cc1c2oc3c(C)ccc(C(=O)[*:1])c3nc-2c(C(=O)[*:2])c(N)c1=O; ξNMeV = CNC(C(=O)O)C(C)C; ξV = CC(C)C(N)C(=O)O; Sar = CNCC(=O)O

Legend:
[1] = target: Voltage-gated inwardly rectifying potassium channel KCNH2 (Homo sapiens) (UniProt Q12809); assay: qHTS Assay for Small Molecule Inhibitors of the Human hERG Channel Activity (AID 588834);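 also: lower thallium flux fluorescence means stronger hERG block; nearly all actives have a fitted effect of over 50% in size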; also: potency is read from the fitted curve at half-maximal effect
Voltage-gated inwardly rectifying potassium channel KCNH2 (Homo sapiens), sequence (Q12809 whole entry, looked up): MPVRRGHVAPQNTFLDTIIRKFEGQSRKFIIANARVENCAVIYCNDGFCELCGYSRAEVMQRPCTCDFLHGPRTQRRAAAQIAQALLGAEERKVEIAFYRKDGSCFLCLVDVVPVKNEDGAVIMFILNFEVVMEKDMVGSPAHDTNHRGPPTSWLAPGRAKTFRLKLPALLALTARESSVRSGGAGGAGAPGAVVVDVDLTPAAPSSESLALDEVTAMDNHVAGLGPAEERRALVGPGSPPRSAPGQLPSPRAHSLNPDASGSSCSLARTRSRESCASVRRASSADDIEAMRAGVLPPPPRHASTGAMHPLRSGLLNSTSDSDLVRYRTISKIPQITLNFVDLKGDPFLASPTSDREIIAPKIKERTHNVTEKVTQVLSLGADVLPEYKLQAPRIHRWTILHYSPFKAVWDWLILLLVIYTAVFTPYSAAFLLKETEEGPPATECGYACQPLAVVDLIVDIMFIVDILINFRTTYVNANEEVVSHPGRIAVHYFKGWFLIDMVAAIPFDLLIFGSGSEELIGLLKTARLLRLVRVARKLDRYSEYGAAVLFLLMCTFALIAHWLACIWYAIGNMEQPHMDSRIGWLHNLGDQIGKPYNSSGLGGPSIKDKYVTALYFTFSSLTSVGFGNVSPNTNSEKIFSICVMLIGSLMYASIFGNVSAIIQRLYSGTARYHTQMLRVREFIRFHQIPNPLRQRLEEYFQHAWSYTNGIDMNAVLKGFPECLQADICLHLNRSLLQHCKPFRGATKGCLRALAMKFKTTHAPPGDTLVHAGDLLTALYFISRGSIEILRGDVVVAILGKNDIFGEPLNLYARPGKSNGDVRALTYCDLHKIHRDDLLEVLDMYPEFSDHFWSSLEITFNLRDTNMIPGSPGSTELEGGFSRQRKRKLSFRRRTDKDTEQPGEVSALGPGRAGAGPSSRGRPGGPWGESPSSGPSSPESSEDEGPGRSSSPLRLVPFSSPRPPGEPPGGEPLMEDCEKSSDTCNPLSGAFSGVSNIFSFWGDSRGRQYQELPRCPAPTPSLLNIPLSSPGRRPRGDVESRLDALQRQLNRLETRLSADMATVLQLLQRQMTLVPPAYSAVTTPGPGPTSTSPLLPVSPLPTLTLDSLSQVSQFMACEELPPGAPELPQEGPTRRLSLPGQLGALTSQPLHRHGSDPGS
How it was run: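 Thallium serves as surrogate for K+ influx through BacMam-delivered hERG in U2OS cells. Compounds are added for about 10 minutes after dye loading; stimulation buffer then starts flux, monitored kinetically on FDSS.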

[2] = target: Luciferin 4-monooxygenase (Photinus pyralis) (UniProt P08659); assay: Biochemical firefly luciferase enzyme assay for NPC (AID 624030); also: nearly all actives have a fitted effect of over 70% in size; also: potency is read from the fitted curve at half-maximal effect
Luciferin 4-monooxygenase (Photinus pyralis), sequence (P08659 whole entry, looked up): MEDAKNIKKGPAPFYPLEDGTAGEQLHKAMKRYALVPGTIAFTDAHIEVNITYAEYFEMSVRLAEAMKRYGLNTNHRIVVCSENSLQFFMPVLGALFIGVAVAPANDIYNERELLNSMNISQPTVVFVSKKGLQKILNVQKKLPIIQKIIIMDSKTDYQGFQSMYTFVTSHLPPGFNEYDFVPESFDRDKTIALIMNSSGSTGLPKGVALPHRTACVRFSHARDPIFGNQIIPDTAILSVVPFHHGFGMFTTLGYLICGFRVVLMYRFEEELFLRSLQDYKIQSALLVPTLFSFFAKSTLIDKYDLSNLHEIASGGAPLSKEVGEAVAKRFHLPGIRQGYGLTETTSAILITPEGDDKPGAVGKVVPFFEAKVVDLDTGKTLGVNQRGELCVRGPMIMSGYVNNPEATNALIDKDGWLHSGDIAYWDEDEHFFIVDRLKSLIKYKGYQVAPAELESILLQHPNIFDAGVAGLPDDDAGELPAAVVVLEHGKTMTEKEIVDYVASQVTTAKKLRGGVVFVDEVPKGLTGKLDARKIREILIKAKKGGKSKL
How it was run: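 Direct inhibition of firefly luciferase enzyme (10 nM final, 50 mM Tris Acetate) assessed by luminescence within 5 minutes. Percent activity scaled between DMSO and PTC124 positive control, with concentration-effect curves classified by fit quality and response.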

[3] = S16 Schwann cell PMP22 intronic element beta-lactamase assay (AID 624044; calls by dose curve; also: nearly all actives have a fitted effect of over 15% in size; also: potency is read from the fitted curve at half-maximal effect)
How it was run: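 Beta-lactamase reporter under a PMP22 intronic regulatory element in stable S16 rat Schwann cells; 24 h compound exposure. 460 nm blue signal normalized between DMSO (0%) and potassium clavulanate, with 535 nm FRET tracking viability; curves classed by r2 and response.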

[4] = Cytotoxicity counterscreen for NFkB agonists and antagonists (AID 624476);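 also: cells exposed to compound for 48 hours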; also: potency is read from the fitted curve at half-maximal effect
[5] = qHTS Assay for Identification of Small Molecule Agonists for NFkB Signaling Pathway. (AID 624478)
How it was run: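 Compounds were added with 10 pM TNF alpha (EC50 level) to ME-180 NFkB-bla cells in low-serum Opti-MEM and incubated 5 hrs at 37 C. Beta-lactamase FRET read-out used 405 nm excitation and 460 and 530 nm emission.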

[6] = qHTS Assay for Identification of Small Molecule Antagonists for NFkB Signaling Pathway. (AID 624479; calls by dose curve;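 also: pathway stimulated with TNF alpha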; also: potency is read from the fitted curve at half-maximal effect)
[7] = Cell Proliferation Assay against the TMD8 Cell Line (AID 651645); conditions: TMD8 DLBCL cell line proliferation/viability; at 46.1 µM (top of the series) unless noted;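 also: cells exposed to compound for 48 h before reading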
How it was run: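 TMD8 cells, 500/well in RPMI with 5% FBS, dosed immediately and grown 48 h at 37 C, 5% CO2. CellTiter-Glo luminescence normalised to DMSO 100% and 9.2 uM bortezomib (final) 0%.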

[8] = Cell Proliferation Assay against the TMD8 Cell Line (Caspase readout at 8 hrs) (AID 651713); also: potency is read from the fitted curve at half-maximal effect
How it was run: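 Apoptosis read-out: Caspase-Glo luminescence after 8 h compound exposure of TMD8 lymphoma cells at 37C, 5% CO2. Signals were normalized as percent activity between DMSO and bortezomib (9.2 uM final) controls.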

[9] = S16 Schwann cell viability assay (CellTiter-Glo assay) (AID 624031); also: nearly all actives have a fitted effect of over 70% in size; also: potency is read from the fitted curve at half-maximal effect
How it was run: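 CellTiter-Glo ATP luminescence counter-screen in untransfected S16 rat Schwann cells, 24h compound exposure at 37 degree Celsius after overnight seeding (500-750 cells/well); response scaled between cell-free wells and DMSO (0% activity), curves classed by r2 and magnitude.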

[10] = S16 Schwann cell PMP22 intronic element firefly luciferase assay (AID 624032); also: nearly all actives have a fitted effect of over 30% in size
How it was run: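 Luciferase reporter of PMP22 intronic-element expression in stably transfected S16 rat Schwann cells, read by ONE-Glo luminescence after 24 h compound exposure at 37 C. Activity scaled between DMSO (0%) and positive-control PTC124; concentration-effect curves quality-classified.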

[11] = qHTS assay for small molecule activators of the p53 signaling pathway (AID 651743; active = well fitted activation curve with a large enough effect in the signal ratio, not every such curve was filed as active; the % refers to the signal ratio); conditions: HCT-116 p53RE-bla, beta-lactamase FRET ratio, 16 h; activation: stronger effect = higher value
How it was run: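 After 16 hours compound treatment at 37 C, HCT-116 cells stably expressing p53RE-driven beta-lactamase were loaded with LiveBLAzer B/G FRET substrate for 2 hours at room temperature. Fluorescence intensity served as the p53 activation read-out.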

[12] = qHTS assay for small molecule activators of the nuclear factor-kappa B (NF-kB) signaling pathway (AID 651749; active = well fitted activation curve with a large enough effect in the signal ratio; the % refers to the signal ratio); conditions: NF-kB-bla ME-180 cells, beta-lactamase FRET ratio, 16 h; stronger effect = higher value
How it was run: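 Activation measured after 16 hr compound treatment at 37C, 5% CO2, of 2,000 ME-180 cells/well stably expressing an NF-kB response element–driven beta-lactamase reporter, via FRET-disruption fluorescence.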

[13] = Cell Proliferation Assay against the TMD8 Cell Line (Caspase readout at 16 hrs) (AID 651712); also: potency is read from the fitted curve at half-maximal effect
How it was run: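 Caspase-Glo luminescence measured apoptosis after a 16 h, 37 C compound exposure of TMD8 cells (500 cells/well, 5% FBS RPMI). DMSO set 0% and bortezomib at 9.2 uM final set 100% activity.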

CC[C@@]1(O)C(=O)OCc2c1cc1n(c2=O)Cc2cc3c([N+](=O)[O-])cccc3nc2-1
Potency [1]: inactive | Potency [2]: inactive | Potency [3]: 1.41 µM (active)

CCN(CC)CCOc1ccc(-c2nc3cc(Cl)ccc3s2)cc1
Potency [1]: 5.01 µM (active) | Potency [2]: 6.42 µM (active) | Potency [3]: inactive

CO[C@H]1C[C@@H]2CC[C@@H](C)[C@@](O)(O2)C(=O)C(=O)N2CCCC[C@H]2C(=O)O[C@H]([C@H](C)C[C@@H]2CC[C@@H](OCCO)[C@H](OC)C2)CC(=O)[C@H](C)/C=C(\C)[C@@H](O)[C@@H](OC)C(=O)[C@H](C)C[C@H](C)/C=C/C=C/C=C/1C
Potency [1]: inactive | Potency [2]: inactive | Potency [3]: inactive

OC[C@H]1O[C@@H](n2cnc3c2NC=NC[C@H]3O)C[C@@H]1O
Potency [2]: inactive

Cc1c2oc3c(C)ccc(C(=O)N[C@@H]4C(=O)NC(C(C)C)C(=O)N5CCC[C@H]5C(=O)N(C)CC(=O)N(C)C(C(C)C)C(=O)O[C@@H]4C)c3nc-2c(C(=O)N[C@@H]2C(=O)NC(C(C)C)C(=O)N3CCC[C@H]3C(=O)N(C)CC(=O)N(C)C(C(C)C)C(=O)O[C@@H]2C)c(N)c1=O (stereo partly drawn) (I: T[ξV]P[Sar][ξNMeV] / II: T[ξV]P[Sar][ξNMeV]; ester I:1-I:C, II:1-II:C; linker I:N-II:N via Actinocin(9to1))
Potency [4]: 0.0013 µM (active) | outcome [5]: inactive | Potency [6]: 0.0119 µM (active) | viability (% of control) [7]: 3.49%

CCOc1cc2ncc(C#N)c(Nc3ccc(OCc4ccccn4)c(Cl)c3)c2cc1NC(=O)/C=C/CN(C)C
Potency [4]: 37.2 µM (active) | outcome [5]: inactive | Potency [6]: 7.49 µM (active) | viability (% of control) [7]: -0.655% | Potency [8]: 23.5 µM (active)

CCCCC(CC)COC(=O)CC(C(=O)OCC(CC)CCCC)S(=O)(=O)O (stereo not drawn)
Potency [9]: inactive | Potency [10]: inactive | Potency [3]: inactive | activation [11]: 1.7% (inactive) | activation [12]: -3.42% (inactive)

CN(C)CCCN1c2ccccc2C(C)(C)c2ccccc21
Potency [2]: inactive | Potency [9]: 28.7 µM (active) | Potency [3]: inactive

Cc1ccccc1OCC(O)CNCCOc1ccc(C(N)=O)cc1 (stereo not drawn)
Potency [2]: inactive | Potency [10]: inactive | Potency [3]: inactive

CCCCCCCCCCCCCCCCCCOP(=O)([O-])OC1CC[N+](C)(C)CC1
Potency [2]: inactive | Potency [4]: inactive | outcome [5]: inactive | Potency [6]: inactive | viability (% of control) [7]: 102% [at 29.8 µM] | Potency [13]: inactive | Potency [8]: inactive

CN1C(=O)CN2CCc3ccccc3C2c2cc(Cl)ccc21 (stereo not drawn)
Potency [2]: inactive | Potency [9]: inactive | Potency [3]: inactive

Cc1nnc(C(C)C)n1C1CC2CCC(C1)N2CC[C@H](NC(=O)C1CCC(F)(F)CC1)c1ccccc1 (stereo partly drawn)
Potency [4]: inactive | outcome [5]: inactive | Potency [6]: inactive | viability (% of control) [7]: 86.2% | Potency [13]: inactive | Potency [8]: inactive

COC(C(=O)C(O)C(C)O)C1Cc2cc3cc(OC4CC(OC5CC(O)C(O)C(C)O5)C(O)C(C)O4)c(C)c(O)c3c(O)c2C(=O)C1OC1CC(OC2CC(OC3CC(C)(O)C(O)C(C)O3)C(O)C(C)O2)C(O)C(C)O1 (stereo not drawn)
Potency [9]: inactive | Potency [10]: inactive | Potency [3]: 22.4 µM (active)

Cc1c(C)c2c(c(C)c1O)CC[C@@](C)(CCC[C@H](C)CCC[C@H](C)CCCC(C)C)O2
Potency [2]: inactive | Potency [9]: inactive | Potency [3]: inactive

CN(NC(=O)CC(=O)NN(C)C(=S)c1ccccc1)C(=S)c1ccccc1
Potency [4]: inactive | outcome [5]: inactive | Potency [6]: inactive | viability (% of control) [7]: 81.1% | Potency [13]: inactive | Potency [8]: inactive

CC[C@@H](C(=O)O)C1CC[C@H](C)C([C@@H](C)[C@H](O)[C@H](C)C(=O)[C@H](CC)C2O[C@]3(C=C[C@@H](O)[C@]4(CC[C@@](C)(C5CC[C@](O)(CC)[C@H](C)O5)O4)O3)[C@H](C)C[C@@H]2C)O1 (stereo partly drawn)
outcome [5]: inactive | viability (% of control) [7]: 2.54%

CC(NC(=O)Cc1cc(F)cc(F)c1)C(=O)NC(C(=O)OC(C)(C)C)c1ccccc1 (stereo not drawn)
Potency [4]: inactive | outcome [5]: inactive | Potency [6]: inactive | viability (% of control) [7]: 90.6% | Potency [13]: inactive | Potency [8]: inactive

CCC1(O)CC2CN(CCc3c([nH]c4ccccc34)[C@@](C(=O)OC)(c3cc4c(cc3OC)N(C=O)[C@H]3[C@](O)(C(=O)OC)[C@H](OC(C)=O)[C@]5(CC)C=CCN6CC[C@]43[C@@H]65)C2)C1 (stereo partly drawn)
Potency [4]: inactive | outcome [5]: inactive | Potency [6]: inactive | viability (% of control) [7]: -0.162% | Potency [8]: 1.32 µM (active)

NC(=O)Nc1cc(-c2ccc(CN3CCOCC3)c(F)c2)sc1C(=O)N[C@H]1CCCNC1
Potency [4]: 0.59 µM (active) | outcome [5]: inactive | Potency [6]: 4.73 µM (active) | viability (% of control) [7]: 1.45% | Potency [13]: 0.0469 µM (active)

O=c1cc(C2=CC=CC3Sc4ccccc4SC23)oc(N2CCOCC2)c1 (stereo not drawn)
outcome [5]: inactive | viability (% of control) [7]: 10.5% | Potency [13]: 8.33 µM (active) | Potency [8]: 7.43 µM (active)

O=C(Nc1ccc(Br)cc1)c1cc(Br)c(Br)s1
Potency [2]: 16.1 µM (active) | Potency [3]: inactive

C[C@@H]1CCN(C(=O)CC#N)C[C@@H]1N(C)c1ncnc2[nH]ccc12
Potency [4]: inactive | outcome [5]: inactive | viability (% of control) [7]: 76.9% | Potency [13]: inactive | Potency [8]: inactive

CNC1CCN(C(Cc2cccc(-c3ccncc3)c2)C(=O)c2sc3c(F)ccc(F)c3c2Cl)CC1 (stereo not drawn)
outcome [5]: inactive | Potency [6]: inactive | viability (% of control) [7]: 0.928%

C#C[C@]1(O)CC[C@H]2[C@@H]3CCC4=CCCC[C@@H]4[C@H]3C(=C)C[C@@]21CC
Potency [2]: inactive | Potency [10]: inactive | Potency [3]: inactive

CCCCC(C)(O)C/C=C/[C@H]1[C@H](O)CC(=O)[C@@H]1CCCCCCC(=O)OC (stereo partly drawn)
Potency [2]: inactive | Potency [9]: inactive | Potency [3]: inactive

CCCCCCCCCCCCCC[n+]1ccc(C)cc1
Potency [2]: inactive | Potency [3]: 19.9 µM (active)
